How the values were obtained:
[1] = molecular target: CDK3/Cyclin E (Homo sapiens) (UniProt P24864+Q00526); settings: at 1 µM;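 also: each figure is a mean percent inhibition of the CDK3/cyclin E complex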
[2] = molecular target: Cyclin-dependent kinase 4 (Homo sapiens) (UniProt P11802); settings: at 0.1 µM
[3] = molecular target: Cyclin-dependent kinase 4 (Homo sapiens) (UniProt P11802); settings: at 1 µM
[4] = molecular target: Cyclin-dependent kinase 5 (Homo sapiens) (UniProt Q00535); settings: at 0.1 µM
[5] = molecular target: Cyclin-dependent kinase 5 (Homo sapiens) (UniProt Q00535); settings: at 1 µM
[6] = molecular target: Cyclin-dependent kinase 6 (Homo sapiens) (UniProt Q00534); settings: at 0.1 µM
[7] = molecular target: Cyclin-dependent kinase 6 (Homo sapiens) (UniProt Q00534); settings: at 1 µM
[8] = molecular target: Dual specificity protein kinase CLK2 (Homo sapiens) (UniProt P49760); settings: at 0.1 µM
[9] = molecular target: Dual specificity protein kinase CLK2 (Homo sapiens) (UniProt P49760); settings: at 1 µM
[10] = molecular target: Dual specificity protein kinase CLK3 (Homo sapiens) (UniProt P49761); settings: at 0.1 µM
Dual specificity protein kinase CLK3 (Homo sapiens), sequence (P49761 whole entry, looked up): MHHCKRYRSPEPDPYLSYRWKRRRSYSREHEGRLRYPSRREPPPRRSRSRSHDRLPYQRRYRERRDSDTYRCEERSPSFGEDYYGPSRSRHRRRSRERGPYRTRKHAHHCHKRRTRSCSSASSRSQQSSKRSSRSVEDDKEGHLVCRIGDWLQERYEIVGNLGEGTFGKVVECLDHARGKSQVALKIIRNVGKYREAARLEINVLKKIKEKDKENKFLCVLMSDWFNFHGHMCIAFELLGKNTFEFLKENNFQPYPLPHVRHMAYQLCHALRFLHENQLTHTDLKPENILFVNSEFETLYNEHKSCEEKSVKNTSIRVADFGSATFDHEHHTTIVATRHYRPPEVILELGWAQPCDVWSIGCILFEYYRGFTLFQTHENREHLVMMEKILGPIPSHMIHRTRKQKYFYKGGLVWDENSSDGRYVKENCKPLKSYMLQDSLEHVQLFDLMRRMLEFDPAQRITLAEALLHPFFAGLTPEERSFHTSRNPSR

Cyclin-dependent kinase 4 (Homo sapiens), sequence (P11802 whole entry): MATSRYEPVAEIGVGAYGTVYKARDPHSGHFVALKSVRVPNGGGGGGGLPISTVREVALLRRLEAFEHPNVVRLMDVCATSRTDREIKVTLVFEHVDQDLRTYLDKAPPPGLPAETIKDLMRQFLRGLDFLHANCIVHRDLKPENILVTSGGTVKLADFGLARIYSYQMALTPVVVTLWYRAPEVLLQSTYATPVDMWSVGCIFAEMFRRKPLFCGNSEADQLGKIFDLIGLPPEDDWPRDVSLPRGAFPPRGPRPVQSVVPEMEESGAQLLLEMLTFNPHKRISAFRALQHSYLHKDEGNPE
Cyclin-dependent kinase 6 (Homo sapiens), sequence (Q00534 whole entry): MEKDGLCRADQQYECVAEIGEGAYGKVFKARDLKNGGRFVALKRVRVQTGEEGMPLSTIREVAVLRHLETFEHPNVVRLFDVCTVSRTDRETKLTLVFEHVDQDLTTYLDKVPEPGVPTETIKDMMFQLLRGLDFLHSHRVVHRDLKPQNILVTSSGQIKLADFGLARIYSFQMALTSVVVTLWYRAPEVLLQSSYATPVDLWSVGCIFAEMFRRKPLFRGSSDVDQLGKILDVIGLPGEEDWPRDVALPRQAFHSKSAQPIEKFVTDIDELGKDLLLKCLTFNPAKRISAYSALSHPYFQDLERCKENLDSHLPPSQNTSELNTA
Dual specificity protein kinase CLK2 (Homo sapiens), sequence (P49760 whole entry, looked up): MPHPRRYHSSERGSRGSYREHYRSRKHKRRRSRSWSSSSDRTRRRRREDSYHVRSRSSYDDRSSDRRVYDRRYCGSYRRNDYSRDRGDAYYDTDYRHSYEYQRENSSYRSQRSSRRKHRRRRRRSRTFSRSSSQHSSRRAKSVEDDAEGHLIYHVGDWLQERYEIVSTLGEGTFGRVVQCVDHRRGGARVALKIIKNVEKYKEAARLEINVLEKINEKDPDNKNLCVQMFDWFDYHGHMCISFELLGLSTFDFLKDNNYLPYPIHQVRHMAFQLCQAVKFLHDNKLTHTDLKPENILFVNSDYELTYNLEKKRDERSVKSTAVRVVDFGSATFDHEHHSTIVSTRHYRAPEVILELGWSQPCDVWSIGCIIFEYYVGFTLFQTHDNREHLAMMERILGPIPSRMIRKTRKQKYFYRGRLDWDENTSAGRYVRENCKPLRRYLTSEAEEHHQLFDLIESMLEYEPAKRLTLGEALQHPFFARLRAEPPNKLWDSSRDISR
Cyclin-dependent kinase 5 (Homo sapiens), sequence (Q00535 whole entry, looked up): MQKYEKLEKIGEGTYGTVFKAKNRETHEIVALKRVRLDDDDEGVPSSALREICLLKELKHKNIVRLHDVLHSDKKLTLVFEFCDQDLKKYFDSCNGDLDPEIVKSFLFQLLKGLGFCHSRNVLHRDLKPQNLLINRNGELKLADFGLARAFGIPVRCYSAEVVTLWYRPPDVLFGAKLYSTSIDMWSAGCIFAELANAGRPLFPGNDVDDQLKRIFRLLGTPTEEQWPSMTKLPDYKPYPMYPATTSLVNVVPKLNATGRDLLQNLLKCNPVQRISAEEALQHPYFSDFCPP
CDK3/Cyclin E (Homo sapiens), sequence (P24864 whole entry, looked up): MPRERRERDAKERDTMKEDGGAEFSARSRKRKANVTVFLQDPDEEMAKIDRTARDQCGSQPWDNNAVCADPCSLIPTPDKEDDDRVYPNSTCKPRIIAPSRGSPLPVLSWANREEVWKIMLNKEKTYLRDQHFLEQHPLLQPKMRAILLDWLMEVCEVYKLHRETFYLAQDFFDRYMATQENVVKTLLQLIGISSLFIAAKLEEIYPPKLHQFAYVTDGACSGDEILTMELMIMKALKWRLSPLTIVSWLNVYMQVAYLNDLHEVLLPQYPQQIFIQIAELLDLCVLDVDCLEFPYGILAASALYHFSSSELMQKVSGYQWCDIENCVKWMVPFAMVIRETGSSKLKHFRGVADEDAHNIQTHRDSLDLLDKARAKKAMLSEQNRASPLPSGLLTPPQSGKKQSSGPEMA
CDK3/Cyclin E (Homo sapiens), sequence (Q00526 whole entry, looked up): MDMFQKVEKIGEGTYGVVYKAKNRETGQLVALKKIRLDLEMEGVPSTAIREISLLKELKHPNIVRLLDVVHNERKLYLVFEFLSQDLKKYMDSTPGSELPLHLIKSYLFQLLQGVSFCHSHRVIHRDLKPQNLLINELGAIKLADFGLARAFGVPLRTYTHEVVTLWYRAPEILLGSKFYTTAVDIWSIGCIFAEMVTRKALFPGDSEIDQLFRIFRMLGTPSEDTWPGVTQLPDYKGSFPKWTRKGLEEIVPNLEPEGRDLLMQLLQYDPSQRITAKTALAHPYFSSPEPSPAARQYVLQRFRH

SMILES	inhibition [1]	inhibition [2]	inhibition [3]	inhibition [4]	inhibition [5]	inhibition [6]	inhibition [7]	inhibition [8]	inhibition [9]	inhibition [10]
CS(=O)(=O)CCNCc1nc(-c2ccc3ncnc(Nc4ccc(F)c(Cl)c4)c3c2)cs1	-2.13%	0.51%	0.73%	0.12%	0.38%	6.34%	-1.47%	0.29%	2.89%	-0.05%
O=C1NC(=O)C(c2ccc(Cl)cc2)=C1Nc1ccc(Cl)c(C(=O)O)c1	1.13%	0.08%	-0.02%	0.36%	1.75%	4.89%	5.18%	-0.15%	1.55%	1.39%
CC(C)=Cc1cccc2c1/C(=N/Nc1ccc(S(N)(=O)=O)cc1)C(=O)N2	99.1%	34.3%	68.9%	39.7%	73.3%	63.6%	91.4%	1.69%	7.38%	-6.71%
CCn1c(-c2nonc2N)nc2c(N3CCCC3)nccc21	-0.6%	15.6%	4.7%	1.73%	4.5%	-2.76%	2.52%	-0.76%	-0.67%	1%
CNC(=O)c1cncc(/C=C/c2c(Cl)cccc2Cl)c1	-3.08%	0.86%	3.96%	-2.57%	-0.63%	-5.76%	-5.69%	2.47%	5.66%	-3.56%
CCn1c(-c2nonc2N)nc2cncc(C(=O)N3CC[C@H](N)C3)c21	-2.13%	2.98%	2.35%	0.46%	0.69%	-1.51%	4.8%	5.07%	21.6%	1.31%
CC1=C(C(=O)Nc2ccc3[nH]ncc3c2)C(c2ccc(F)cc2)NC(=O)N1 (centres undefined)	-0.84%	1.79%	4.05%	0.41%	3.23%	-2.46%	4.38%	-0.24%	0.68%	3.34%
CS(=O)(=O)CCNCc1ccc(-c2ccc3ncnc(Nc4ccc(OCc5ccccc5)c(Cl)c4)c3c2)o1	-1.2%	-0.14%	4.1%	2.15%	3.8%	-5.27%	-2.22%	2.2%	1.75%	0.36%
COc1cc(C=NNc2ncnc3c2cnn3-c2ccccc2)ccc1O	12.7%	3.09%	18.6%	4%	24.5%	4.2%	21.7%	3.39%	9.02%	
Cc1ccc(C(=O)NC2CCCCC2)cc1-c1ccc(C(=O)NCC2CC2)cc1	0.7%	2.37%	2.51%	1.19%	1.18%	3.79%	0.76%	2.01%	2.19%	0.94%
CCn1c(-c2nonc2N)nc2cncc(C(=O)N3CCNCC3)c21	0.54%	2.78%	3.57%	0.79%	1.06%	-0.98%	3.06%	2.04%	5.8%	2.42%
O=C1NC(=O)C(c2ccccc2Cl)=C1Nc1cccc(O)c1	19.4%	7.12%	25.4%	4.62%	26.6%	7.16%	28.7%	4.29%	36.9%	2.2%
CN1CCC(C(=O)Nc2n[nH]c3nnc(-c4ccccc4)cc23)CC1	5.97%	8.86%	29.4%	1.11%	3.61%	7.11%	21.4%	1.34%	2.3%	1.91%
COc1cc2ncn(-c3cc(O[C@@H](C)c4ccccc4Cl)c(C(N)=O)s3)c2cc1OC	-0.13%	2.39%	4.14%	0.19%	2.21%	-0.46%	1.56%	0.33%	0.86%	0.71%
COc1cc(C)c(NC(=O)CN(C)C)cc1Nc1nc(Nc2cccc(F)c2C(N)=O)c2cc[nH]c2n1	0.15%	0.8%	1.16%	-0.59%	-1.89%	-0.3%	3.87%	45.4%	88.8%	1.76%
CC1=C(C(=O)Nc2ccc3[nH]ncc3c2)C(c2ccc(Cl)c(Cl)c2)CC(=O)N1 (centres undefined)	0.2%	0.92%	-0.63%	-0.73%	-0.62%	2.47%	0.05%	0.09%	4.18%	0.34%
NCc1ccc(-c2nc(-c3ccc(Cl)c(O)c3)c(-c3ccncc3)[nH]2)cc1	-2.19%	1.89%	3.19%	1.65%	3.47%	-3.35%	1.53%	2.01%	0.72%	0.63%

Reference: ChEMBL document CHEMBL1961873, “Compounds: GSK PKIS; Assays: Nanosyn kinase panel” (2012)
